Screens as filed in PubChem BioAssay.
ADAM17 inh = inhibitors of human ADAM17; inhibition, % at 6.95 µM; P78536; recombinant ADAM17, EDANS/DABCYL FRET peptide cleavage; 370,000 tested, 0.83% active;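 active means inhibition above the mean of compounds lying between control limits plus 3 SD, set per campaign, cut at about 8.5% in these data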
KLK7 zymogen act = activates the human kallikrein-7 zymogen; purified proKLK7, EDANS-DABCYL substrate fluorescence; 100% is mature enzyme control, 0% vehicle; activation, % at 7 µM; 370,000 tested, 0.9% active;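 active means activation above the mean of all tested compounds plus 3 SD, computed per campaign excluding outliers beyond control limits, cut at about 13% in these data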
ADAM10 inh = ADAM10 inhibition, QFRET primary screen; O14672; recombinant ADAM10, EDANS/DABCYL FRET peptide cleavage, 3 h; inhibition, % at 7 µM; 370,000 tested, 0.62% active; AID 720582;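 active means inhibition above a per-campaign cutoff equal to the mean of compounds falling between control-based bounds plus 3 SD, cut at about 20% in these data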
FAS-TE inh = blocks the thioesterase domain of human fatty acid synthase; inhibition, % at 15 µM; 360,000 tested, 0.67% active; AID 602261; recombinant FAS-TE, OMFH fluorogenic substrate, fluorescence endpoint; P49327;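 active means compounds whose normalised, plate-corrected inhibition of enzyme fluorescence in the single-dose primary screen is 50% or more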
Target sequence (P49327 whole entry, looked up, the tested form may be a part): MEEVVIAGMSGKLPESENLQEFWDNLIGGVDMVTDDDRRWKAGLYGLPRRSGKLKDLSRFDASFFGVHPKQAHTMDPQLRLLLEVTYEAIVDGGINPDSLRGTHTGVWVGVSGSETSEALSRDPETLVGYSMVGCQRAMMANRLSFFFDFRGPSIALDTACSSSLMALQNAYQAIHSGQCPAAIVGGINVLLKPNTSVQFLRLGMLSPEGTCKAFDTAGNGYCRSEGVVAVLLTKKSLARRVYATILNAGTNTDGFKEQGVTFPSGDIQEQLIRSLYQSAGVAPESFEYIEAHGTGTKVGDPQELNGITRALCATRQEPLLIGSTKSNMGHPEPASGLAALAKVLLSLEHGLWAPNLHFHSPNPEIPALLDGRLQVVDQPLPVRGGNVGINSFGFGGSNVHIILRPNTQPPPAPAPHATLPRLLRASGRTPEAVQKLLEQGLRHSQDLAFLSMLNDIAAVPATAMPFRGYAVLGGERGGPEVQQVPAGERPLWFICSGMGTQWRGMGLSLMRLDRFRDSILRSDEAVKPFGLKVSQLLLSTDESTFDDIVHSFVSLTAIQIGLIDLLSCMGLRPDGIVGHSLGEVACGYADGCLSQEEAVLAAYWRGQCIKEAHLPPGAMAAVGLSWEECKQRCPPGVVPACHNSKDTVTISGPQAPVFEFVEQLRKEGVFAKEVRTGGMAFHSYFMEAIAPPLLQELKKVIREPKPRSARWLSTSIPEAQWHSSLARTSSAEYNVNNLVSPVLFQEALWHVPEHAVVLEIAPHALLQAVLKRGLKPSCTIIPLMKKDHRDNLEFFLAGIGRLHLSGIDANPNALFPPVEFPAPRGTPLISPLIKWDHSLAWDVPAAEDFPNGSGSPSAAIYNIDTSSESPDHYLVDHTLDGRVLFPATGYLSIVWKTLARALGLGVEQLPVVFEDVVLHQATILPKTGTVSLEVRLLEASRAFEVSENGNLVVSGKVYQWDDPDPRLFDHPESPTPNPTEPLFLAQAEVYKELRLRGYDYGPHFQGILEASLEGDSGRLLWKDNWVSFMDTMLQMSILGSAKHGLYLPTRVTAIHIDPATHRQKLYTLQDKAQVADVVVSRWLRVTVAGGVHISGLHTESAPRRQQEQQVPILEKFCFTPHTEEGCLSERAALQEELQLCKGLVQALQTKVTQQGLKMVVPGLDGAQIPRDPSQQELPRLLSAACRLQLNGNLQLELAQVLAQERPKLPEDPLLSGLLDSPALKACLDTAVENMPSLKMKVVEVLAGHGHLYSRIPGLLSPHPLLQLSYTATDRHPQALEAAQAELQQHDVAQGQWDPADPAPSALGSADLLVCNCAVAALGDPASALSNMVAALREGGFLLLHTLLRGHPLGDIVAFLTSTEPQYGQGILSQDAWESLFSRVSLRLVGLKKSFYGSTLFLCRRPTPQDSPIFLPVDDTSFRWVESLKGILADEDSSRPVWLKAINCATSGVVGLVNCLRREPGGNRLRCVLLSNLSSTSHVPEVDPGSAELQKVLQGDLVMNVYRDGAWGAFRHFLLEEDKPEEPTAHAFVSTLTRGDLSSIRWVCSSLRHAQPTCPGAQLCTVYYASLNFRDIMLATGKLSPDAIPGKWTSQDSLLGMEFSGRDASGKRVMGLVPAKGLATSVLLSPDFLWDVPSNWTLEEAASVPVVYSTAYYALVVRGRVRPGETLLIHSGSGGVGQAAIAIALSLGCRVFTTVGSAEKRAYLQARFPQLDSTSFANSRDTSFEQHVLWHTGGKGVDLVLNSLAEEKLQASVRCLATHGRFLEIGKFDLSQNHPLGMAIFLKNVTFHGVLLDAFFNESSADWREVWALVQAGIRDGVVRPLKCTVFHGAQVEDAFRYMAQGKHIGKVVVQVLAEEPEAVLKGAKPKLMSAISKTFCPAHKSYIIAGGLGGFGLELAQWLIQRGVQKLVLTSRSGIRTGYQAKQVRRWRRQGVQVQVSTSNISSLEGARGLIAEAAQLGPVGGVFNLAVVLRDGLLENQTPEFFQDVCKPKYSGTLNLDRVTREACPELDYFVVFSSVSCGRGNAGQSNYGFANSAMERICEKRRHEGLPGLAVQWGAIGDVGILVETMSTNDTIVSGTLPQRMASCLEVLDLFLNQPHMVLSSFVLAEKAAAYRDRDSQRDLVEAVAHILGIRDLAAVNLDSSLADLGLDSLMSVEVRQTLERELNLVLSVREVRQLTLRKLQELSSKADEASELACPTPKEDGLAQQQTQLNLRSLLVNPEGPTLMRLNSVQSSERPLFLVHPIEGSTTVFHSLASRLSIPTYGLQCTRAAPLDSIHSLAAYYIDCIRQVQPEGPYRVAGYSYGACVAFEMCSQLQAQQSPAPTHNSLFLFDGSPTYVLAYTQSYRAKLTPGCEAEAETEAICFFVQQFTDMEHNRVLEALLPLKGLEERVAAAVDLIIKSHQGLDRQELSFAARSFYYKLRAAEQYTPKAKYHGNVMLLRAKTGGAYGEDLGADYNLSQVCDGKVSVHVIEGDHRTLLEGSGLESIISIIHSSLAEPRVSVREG
NR3A LBD binder = modulators (binders) of human NR3A ligand-binding domain; Tm shift relative to glycine control, % at 25 µM; AID 1259313; NR3A LBD differential scanning fluorimetry, Tm shift; 0% = protein alone, 100% = glycine-bound protein; 340,000 tested, 2.5% active;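 active means melting temperature shift of at least 10% of the positive control shift, at one fixed dose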
Numbers stand for hits; - = inactive; . = no result shown. Rows were chosen to be rich in hits. Some 4.6% of all compounds tested hit in one or more screens of this group.

SMILES | ADAM17 inh | KLK7 zymogen act | ADAM10 inh | FAS-TE inh | NR3A LBD binder
Cc1ccc(C)c(Oc2cc(NC(=O)CCCn3nc(C)c([N+](=O)[O-])c3C)cc([N+](=O)[O-])c2)c1 | - | - | - | - | 16
CN(Cc1ccccc1)S(=O)(=O)c1cccc(C(=O)OCc2cccc(C(F)(F)F)c2)c1 | - | - | - | . | .
CCCCCn1c(CN2CCN(c3cc(Cl)ccc3C)CC2)nc2c1c(=O)[nH]c(=O)n2C | - | - | - | - | 24.5
O=C(O)CN1C(=O)/C(=C/C=C/c2ccccc2)SC1=S | - | - | - | - | 21
CCOC(=O)COc1ccc(Br)cc1/C=C/c1[nH]c(=O)[nH]c(=O)c1[N+](=O)[O-] | - | - | - | - | 161
O=C(/C=C/c1ccccc1)CC(=O)c1ccccc1O | - | - | - | - | 13
C/C(=N\Nc1cc(C)nc(-c2ccccc2)n1)c1cccc([N+](=O)[O-])c1 | - | - | - | - | 17
NC(N)=NS(=O)(=O)c1ccc(NC(=S)NC(=O)/C=C/c2cccs2)cc1 | - | - | - | - | 11
CCNC(=O)/C(C#N)=C/c1c(N(Cc2ccccc2)Cc2ccccc2)nc2ccccn2c1=O | - | - | - | - | 22
COc1ccc(C2CC(c3cccc(F)c3)=NN2c2ccc(S(N)(=O)=O)cc2)cc1 (stereo unspecified) | - | - | - | - | 37
CSc1ccccc1NC(=O)Nc1ccc(F)c(Cl)c1 | - | - | - | - | 42
COc1ccccc1NC(=O)Nc1ccc(NC(=O)c2ccccc2O)cc1 | - | - | - | - | 32
COc1ccc(CN2CCCCC2C)c(C)c1C (stereo unspecified) | - | - | - | - | -
CC(=O)c1cc(-c2ccccc2)n(CC(=O)NCc2ccc(Cl)cc2)c1C | - | - | - | . | .
CCOC(=O)[C@]12CCCC=C1N(CCCOC)C(=O)[C@@H]2CC(=O)NCCc1ccccc1OC | - | - | - | . | .
Cc1cccc(C(=O)Nc2ccc(C(=O)/C=C/c3cccnc3)cc2)c1 | - | - | - | - | 24
CCCc1c(C(=O)N/N=C/C(C)=C/c2ccco2)nnn1-c1nonc1N | - | - | - | - | 16
O=C(Nc1ccccc1C(=O)N1CCCCCC1)c1ccccc1 | - | - | - | - | -
CCCCCCc1cc2cc(-c3nnc(-c4ccccc4O)o3)c(=O)oc2cc1O | - | - | - | - | 28.6
COc1ccc(/C=C2/SC(=S)N(CCCC(=O)Nc3ccc(O)cc3)C2=O)cc1 | - | - | - | - | 13.5
CCN(CC)C(=O)CC[C@H]1CC[C@]2(CCCN(Cc3ccccc3)C2)O1 | - | - | - | . | .
COC(=O)C1=C(C)N(C)C(=NCc2ccccc2C(F)(F)F)NC1CCc1ccccc1 (stereo unspecified) | - | - | - | . | .
O=C1CCC[C@H]2C[C@H](NCc3cccc(I)c3)CC[C@]23CCCN13 | - | . | - | . | .
CCOc1ccc(/C=C(\C#N)C(=O)NCC2CCCO2)cc1OCC (stereo unspecified) | - | - | - | - | 13
Cc1cc(C)cc(NC(=O)CCNS(=O)(=O)c2cc(Br)cnc2N)c1 | - | - | - | - | 12
SMILES | ADAM17 inh | KLK7 zymogen act | ADAM10 inh | FAS-TE inh | NR3A LBD binder
COc1ccc(C(=O)Cc2cc3cccc(OC)c3oc2=O)cc1 | - | - | - | - | -
Cc1cc(=O)oc2cc(OCCSCCN3CCCC3)ccc12 | - | - | - | - | 12
Cc1ccc2nc(SCC(=O)Nc3nnc(SCC(N)=O)s3)[nH]c2c1 | - | - | - | - | -
N#CC(c1c(Cl)cccc1N1CCCCC1)N1CCCCC1 (stereo unspecified) | - | - | - | . | .
C#CCOCCOCCOCCNc1nc(N2CCN(C(=O)CCCCCCCCCCNC(=O)[C@H]([C@@H](C)CC)n3cc(CCCCCN)nn3)CC2)nc(N2CCN(C(=O)CCCCCCCCCCNC(=O)[C@H](CCCCN)n3cc(CCCC(=O)O)nn3)CC2)n1 | . | . | . | - | 22
COc1cc(-c2nc(C(=O)NC3CCN(Cc4ccccc4)CC3)cc3c2[nH]c2ccccc23)cc(OC)c1OC | . | . | . | 77.2 | -
O=C(Cc1cccc2ccccc12)N/N=C1\CCCc2ccccc21 | - | - | - | - | -
O=[N+]([O-])c1cccc(OCCCN2CCC(C(O)(c3ccccc3)c3ccccc3)CC2)c1 | - | - | - | . | .
Oc1ccc(/C=N/Nc2ccnc3cc(Cl)ccc23)cc1O | - | - | - | - | 21
CCOc1cc(C(N)=O)cc(Cl)c1OCC | - | - | - | - | -
Cc1cccc(NC(=O)c2ccccc2O)c1C | - | - | - | - | -
O=S(=O)(c1ccccc1Br)N(Cc1cn(Cc2ccccc2)nn1)C1CC1 | - | - | - | . | .
COc1ccc(NC(=O)CCN2C(=O)c3cccc([N+](=O)[O-])c3C2=O)cc1 | - | - | - | - | -
CCC(=O)Nc1ccc(C(=O)N/N=C/c2ccc([N+](=O)[O-])cc2)cc1 | - | - | - | - | 16
C#CCN(C[C@@H]1[C@@H](OC(=O)NCc2ccc(OC)c(OC)c2)[C@@H](OC(=O)NCc2ccc(OC)c(OC)c2)Cn2c(=O)ccc(=O)n21)S(=O)(=O)c1ccc(C)cc1 | - | - | - | - | .
COc1cccc(C2c3cc4c(cc3OC(N3CCCC3)C2C)OCO4)c1O (stereo unspecified) | - | - | - | - | 15
CCCCOc1ccc(-c2cc(C(=O)NNC(=S)NCC)c3ccccc3n2)cc1 | . | . | . | - | 17
CCn1c(=O)n2n(c1=O)[C@H]1C[N+](Cc3ccc4c(c3)OCO4)=C(N)NC1=C(C)C2 | - | . | - | . | .
Cc1ccsc1C(=O)Nc1ccc(C(=O)O)cc1 | - | - | - | - | -
O=C(Cc1cc(=O)[nH][nH]1)N/N=C/c1ccccc1C(F)(F)F | - | - | - | . | .
O=C(NC1CCCCC1)c1cc([N+](=O)[O-])ccc1N1CCCC1 | - | - | - | - | -
C=CCN1C(=O)[C@H](CC(=O)NCC23CC4CC(CC(C4)C2)C3)[C@@]2(C(=O)OC)CCCCC=C12 | - | - | - | . | .
COc1ccc(CCC(=O)Nc2ccc(S(=O)(=O)N3CCOCC3)cc2)cc1OC | - | - | - | - | .
